Bioassay records: PubChem, National Center for Advancing Translational Sciences (NCATS)
Sm TGR block: qHTS Assay for the Inhibitors of Schistosoma Mansoni Peroxiredoxins | 360,000 tested, 3% active | purified TGR, DTNB reduction, TNB absorbance 405 nm | Schistosoma mansoni thioredoxin glutathione reductase (TGR), Q962Y6 | Potency, µM (doses to about 114 µM), for inactives: at the top dose activity change, negative = inhibition, hits mostly inhibitors | AID 485364, 2010; further: nearly all actives have a fitted effect of over 60% in size
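Kinetic colorimetric format: TGR-catalysed, NADPH-driven DTNB reduction monitored via TNB absorbance. Enzyme dispensed at 20 nM; compound exposure 15 min at room temperature before reaction start.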
AmpC inh detg: qHTS Inhibitors of AmpC Beta-Lactamase (assay with detergent). AmpC hydrolysis of nitrocefin, absorbance 480 nm, 0.01% Triton. Potency, µM (titrated, usually from 114 µM), for the others: top-dose activity change, negative = inhibition, usual class: inhibitors. 370,000 tested, 0.041% active;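 further: 0% = no-compound wells and -100% = no-enzyme wells; nearly all actives have a fitted effect of over 25% in size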
Target sequence (P00811 whole entry, looked up): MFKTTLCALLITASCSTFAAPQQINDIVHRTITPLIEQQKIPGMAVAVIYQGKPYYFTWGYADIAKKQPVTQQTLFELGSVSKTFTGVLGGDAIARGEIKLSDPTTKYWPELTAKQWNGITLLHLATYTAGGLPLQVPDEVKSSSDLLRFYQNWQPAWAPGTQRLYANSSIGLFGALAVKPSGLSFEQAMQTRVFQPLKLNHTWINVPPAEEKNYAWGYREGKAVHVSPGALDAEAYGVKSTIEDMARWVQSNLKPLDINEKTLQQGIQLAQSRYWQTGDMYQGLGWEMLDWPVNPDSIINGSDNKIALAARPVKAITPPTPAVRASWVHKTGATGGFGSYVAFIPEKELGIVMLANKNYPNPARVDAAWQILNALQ
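20 mM phosphate pH 7.0 + 0.01% (detergent screen) or 0.0001% Triton X-100; 5.3 nM AmpC reagent; cpd preinc 15 min RT; nitrocefin (800 uM stock) to start; A480 q20 s × 4 min; Activity was normalised to no-enzyme and no-compound control wells.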
AmpC no deterg: qHTS Inhibitors of AmpC Beta-Lactamase (assay without detergent). AID 485341, 2010. Potency, µM (series often up to 57.1 µM), inactives show top-dose activity change, negative = inhibition, actives largely listed as inhibitors. AmpC nitrocefin hydrolysis, absorbance 480 nm, 0.0001% Triton. 330,000 tested, 0.52% active;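 further: plate controls were no compound for no effect and no enzyme for full effect; nearly all actives have a fitted effect of over 20% in size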
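20 mM phosphate pH 7.0 + 0.01% (detergent screen) or 0.0001% Triton X-100; 5.3 nM AmpC reagent; cpd preinc 15 min RT; nitrocefin (800 uM stock) to start; A480 q20 s × 4 min; Activity was normalised to no-enzyme and no-compound control wells.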
* = called active by the depositor. Shown are actives, neighbours in structure and some others; about 3.3% of the full set was active somewhere. The call rests on the fitted dose curve; in most records, active means well fitted curve in the direction sought with a large enough effect; inconclusive means small, poorly fitted or top-dose-only effect, or another doubt; inactive means no such curve, though single readings can be large; an effect the other way counts as inactive or inconclusive. Unless noted, on the % scale 0 is the no-effect control and ±100 the full control effect; potency means the concentration at half of the fitted maximal effect.

Results for COc1cc2cc(CCCOC(=O)c3cc(OC)c(OC)c(OC)c3)oc(=O)c2cc1OC ?
AmpC no deterg: 36%

How did CC(=O)c1cc2c(cc1NC(=O)Cc1c(C)noc1C)OCO2 do in these assays?
AmpC no deterg: -17%

Results for Cn1c(=O)c2c(-c3ccccc3Cl)n(-c3cc(Cl)ccc3O)cc2n(C)c1=O ?
Sm TGR block: 13µM*; AmpC inh detg: -2%

How did CC(=O)c1ccc(NC(=O)CN2CCN(c3ccccc3)CC2)cc1 do in these assays?
Sm TGR block: -14%; AmpC inh detg: inconclusive; AmpC no deterg: -8%

What do the screens show for `CC1=CC(=O)C2=C(C)CC[C@@H]3[C@H](OC(=O)[C@H]3C)[C@@H]12`?
Sm TGR block: 11%; AmpC inh detg: 4%; AmpC no deterg: -7%

What do the screens show for `O=C(NCc1ccco1)/C(=C/c1ccc(Br)cc1)NC(=O)c1ccco1`?
Sm TGR block: -16%; AmpC inh detg: -11%; AmpC no deterg: -10%

Results for COc1cccc(CNC(=O)CSc2ccc(-c3ccco3)nn2)c1 ?
Sm TGR block: 8.9µM*; AmpC inh detg: -4%; AmpC no deterg: -31%

Results for COc1ccc(CCNC(=S)NC(=O)c2cccc(Cl)c2)cc1OC ?
Sm TGR block: 0%; AmpC inh detg: -6%; AmpC no deterg: -6%

Results for COc1ccccc1NC(=O)C1CCN(S(=O)(=O)c2ccc3c(c2)oc(=O)n3C)CC1 ?
Sm TGR block: 1%; AmpC inh detg: 5%

Results for Cc1ccc(S(=O)(=O)Nc2ccccc2F)cc1C(=O)NNC(=O)c1ccccc1O ?
Sm TGR block: -23%; AmpC inh detg: -21%; AmpC no deterg: -27%

What do the screens show for `CC(Oc1ccccc1)C(=O)NC1CCCCCCC1` (configuration not stated)?
Sm TGR block: 3%; AmpC inh detg: 0%; AmpC no deterg: 1%

How did O=c1nc(Nc2cccc(Cl)c2)oc2cc(Cl)oc(=O)c12 do in these assays?
Sm TGR block: inconclusive; AmpC inh detg: -1%; AmpC no deterg: 10µM*

How did COc1ccc(N=C2NC(=O)/C(=C/c3ccco3)S2)cc1 do in these assays?
Sm TGR block: 32µM*; AmpC inh detg: 2%; AmpC no deterg: 11µM*

How did Cc1cc(O)c(C(c2ccccc2Cl)N2CCCCC2)c(=O)n1Cc1ccco1 (configuration not stated) do in these assays?
Sm TGR block: 4.5µM*; AmpC inh detg: 2%

Results for CCOc1cccc2cc(-c3nc(-c4ccccc4C)no3)c(=O)oc12 ?
Sm TGR block: -5%; AmpC inh detg: 20%

What do the screens show for `CCOc1ccc(C(=O)CCC(=O)N(CC)CC(=O)NCc2cccs2)cc1`?
Sm TGR block: -15%; AmpC inh detg: 3%; AmpC no deterg: 23%

What do the screens show for `C#CCOCCOCCOCCNc1nc(N2CCN(C(=O)[C@H](CCC(=O)O)n3cc(C(N)Cc4ccc(O)cc4)nn3)CC2)nc(N2CCN(C(=O)[C@H](CCCCN)n3cc(C(N)[C@H](C)CC)nn3)CC2)n1` (some centres not stated)?
Sm TGR block: 32µM*; AmpC inh detg: -4%; AmpC no deterg: 165%

How did O=c1cc(COc2ccc(Cl)cc2Cl)nc2scc(-c3ccccc3)n12 do in these assays?
Sm TGR block: -11%; AmpC inh detg: 2%

Results for O=C(CSc1nc2ccccc2n1S(=O)(=O)c1cccc([N+](=O)[O-])c1)NCc1cccs1 ?
Sm TGR block: 7%; AmpC inh detg: -11%; AmpC no deterg: -22%

What do the screens show for `O=[N+]([O-])c1cc(-c2ccc(/C=N/n3cnnc3)o2)ccc1Cl`?
Sm TGR block: -23%; AmpC inh detg: -5%; AmpC no deterg: -11%

What do the screens show for `O=C(N/N=C/c1ccc([N+](=O)[O-])o1)c1cc(-c2ccc(-c3ccccc3)cc2)nc2ccccc12`?
Sm TGR block: inconclusive; AmpC inh detg: 2%; AmpC no deterg: inconclusive

Results for CC1CC(=O)C2=C(C1)Nc1ncnn1C2c1ccccc1 (configuration not stated) ?
Sm TGR block: 17%; AmpC inh detg: 2%; AmpC no deterg: -18%
